Results on seven compounds are retold here after the supplement of paper PMC12067926.

A number with no mark means an inactive call.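 How the source made its calls: active = growth AUC significantly below the DMSO wells by Dunnett test; inactive = the rest.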

Experiment in all cases: relative growth (AUC of 72 h growth curve relative to DMSO control, dAUC) (ratio); higher = more growth (less inhibition), active = hit call of the paper
Common to all, as to details: 20 µM

For assay [1], the system named is Aeromonas 1 (Aeromonas sp. AE235). Summed up:
(§1)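 Bacterial isolates from Icelandic stream sediments and Silwood Park soil, plus whole sediment communities, were grown to carrying capacity in Luria–Bertani medium, then diluted 1:100 into 96-well plates with each chemical at 20 µM (1% DMSO). A600 was read hourly for 72 h on a plate reader, with brief shaking before each read. Relative growth (dAUC) is the spline-integrated area under the growth curve, averaged over three biological replicates and divided by the mean of the DMSO controls.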

Assay [2] relates to Aeromonas 2 (Aeromonas sobria). Summed up: as §1
Assay [3] deals with Aeromonas 3 (Aeromonas popoffii). Summed up: as §1
For assay [4], the system named is Argrobacterium 1 (Agrobacterium sp.). Summed up: as §1
Assay [5] has as its system Arthrobacter 1 (Arthrobacter humicola). Summed up: as §1
Assay [6] deals with Arthrobacter 2 (Arthrobacter humicola). Summed up:
as §1

In assay [7] the test system is Arthrobacter 3 (Arthrobacter sp.). Summed up: as §1
Another assay concerns Community 4. Summed up: as §1
A further assay deals with Community 6. Summed up: as §1
A further assay deals with Community 7. Summed up: as §1
In another assay the test system is Community 8. Summed up: as §1
A further assay concerns Community 9. Summed up: as §1
In assay [8] the test system is Flavobacterium 1 (Flavobacterium glaciei). Summed up: as §1
In assay [9] the test system is Flavobacterium 2 (Flavobacterium succinicans). Summed up:
as §1

The subject of assay [10] is Hymenobacter 1 (Hymenobacter glaciei). Summed up:
as §1

The subject of assay [11] is Microbacterium 1 (Microbacterium arborescens). Summed up: as §1
Assay [12] has as its system Neobacillus 1 (Neobacillus soli). Summed up:
as §1

Assay [13] concerns Oryzobacter 1 (Oryzobacter terrae). Summed up: as §1
In assay [14] the test system is Paenibacillus 1 (Paenibacillus castaneae). Summed up: as §1

Turning to `COc1cc(OC)nc(NC(=O)NS(=O)(=O)c2ncccc2C(=O)N(C)C)n1`, the relative growth in assay [1] is 1.06; in assay [2] it was 1.01; in [3], 1.03; in assay [4], 0.995; in [5] it was 0.976; in [6] it was 1.11. The relative growth was 1.05 in assay [7]; 1.08 in the assay on Community 4; 1.06 in the assay with Community 6; 1.02 with Community 7; 1.07 with Community 8; 1.08 in the assay on Community 9. Besides, the relative growth in [8] was 1.12; in [9], 1.08; in assay [10], 1.16; in assay [11], 1.04; in [12], 1.1; in assay [13], 0.98. In addition, in assay [14], the relative growth was 1.08.
As for `COP(=S)(OC)Oc1nc(Cl)c(Cl)cc1Cl`, the relative growth was 1.04 in assay [1]; 1.02 in assay [2]; 1.01 in [3]; 1.05 in assay [4]; 0.769 in [5]; 0.312 (active) in [6]. Further, the relative growth was 0.646 (active) in assay [7]; 0.867 in the assay with Community 4; 0.987 with Community 6; 1.04 in the assay with Community 7; 1.06 in the assay on Community 8; 1.03 in the assay on Community 9. For the same compound, the relative growth was 0.348 (active) in [8]; 0.97 in assay [9]; 0.99 in assay [10]; 1.04 in assay [11]; 1.01 in assay [12]; 1.05 in assay [13]. Besides, the relative growth in assay [14] was 0.874.
For `Nc1c(Cl)c(F)nc(OCC(=O)O)c1Cl`, the relative growth in assay [1] is 0.974; in [2], 1; in assay [3], 0.991; in assay [4], 1.03; in assay [5], 1.1; in assay [6], 1.02. Besides, the relative growth was 0.991 in assay [7]; 1.07 with Community 4; 1.01 in the assay on Community 6; 1.01 in the assay on Community 7; 1.04 in the assay with Community 8; 1.03 with Community 9. Moreover, the relative growth in [8] is 1.07; in assay [9] it was 0.993; in [10] it was 1.03; in [11], 1.02; in [12] it was 1.04; in assay [13], 1.01. In addition, the relative growth in assay [14] was 1.03.
As for `Cc1cccc2sc3nncn3c12`, the relative growth in [1] was 0.985; in [2], 0.988; in assay [3] it was 1; in [4], 0.915; in [5], 0.993; in [6], 0.932. The relative growth in assay [7] is 1.01; in the assay on Community 4 it was 0.917; in the assay with Community 6 it was 0.96; in the assay on Community 7, 1.05; with Community 8 it was 1.01; with Community 9, 0.899. The relative growth in assay [8] is 1.01; in assay [9] it was 0.95; in assay [10] it was 0.996; in assay [11], 1.05; in assay [12] it was 0.969; in [13], 1.05. Also, the relative growth in assay [14] was 0.943.
On to `CC(C)(C)c1ccc(CSc2cnn(C(C)(C)C)c(=O)c2Cl)cc1`, for which the relative growth was 1.02 in [1]; 0.975 in assay [2]; 1.03 in assay [3]; 1.01 in assay [4]; 1.02 in assay [5]; 0.875 in assay [6]. Moreover, the relative growth in assay [7] is 0.98; in the assay with Community 4, 1.01; with Community 6, 1.04; with Community 7, 1.12; in the assay on Community 8 it was 1.03; with Community 9 it was 0.994. Also, the relative growth was 0.923 in assay [8]; 1 in assay [9]; 1.01 in assay [10]; 1.08 in assay [11]; 0.915 in assay [12]; 1.04 in [13]. Besides, the relative growth in [14] was 0.971.
On to `COCC(C)N(C(=O)CCl)c1c(C)csc1C` (stereo not drawn), for which the relative growth in assay [1] is 0.991; in [2] it was 0.984; in [3], 0.964; in assay [4] it was 1.02; in assay [5], 0.907; in assay [6] it was 0.814. The relative growth is 1.05 in assay [7]; 0.913 with Community 4; 0.975 with Community 6; 0.996 in the assay on Community 7; 1.01 in the assay with Community 8; 1.01 with Community 9. For the same compound, the relative growth was 0.948 in [8]; 1.01 in [9]; 0.962 in assay [10]; 1.04 in [11]; 0.98 in assay [12]; 0.982 in assay [13]. Moreover, the relative growth in assay [14] is 0.961.
Consider `Nc1c([N+](=O)[O-])ccc(Oc2ccccc2)c1Cl`, for which the relative growth in [1] was 0.959; in [2] it was 0.953; in assay [3], 0.961; in [4], 0.972; in assay [5], 0.894; in assay [6], 0.826. Further, the relative growth in assay [7] was 0.957; in the assay with Community 4, 0.851; in the assay on Community 6, 0.856; with Community 7, 0.955; in the assay on Community 8, 1.03; in the assay with Community 9, 0.907. For the same compound, the relative growth in assay [8] was 0.864; in assay [9], 0.917; in assay [10] it was 1.09; in [11], 1.03; in [12], 0.913; in assay [13] it was 1.05. Further, in [14], the relative growth was 0.843.
